Reference: the supplement of paper PMC10720658
± gives the standard deviation of the averaged measurements.

test system: AEK1 (Tb927.3.2440); test: percent reduction in TR-FRET probe signal relative to DMSO control; higher = stronger displacement of ATP-site probe (binding); settings: 1 µM; incubation time 1 h

| SMILES | percent reduction in TR-FRET probe signal |
| --- | --- |
| NC(=O)Nc1cc(-c2cccc(F)c2)sc1C(=O)N[C@H]1CCCNC1 | 48.5 ± 24% |
| CN1CCCN(C(=O)c2cccc(-c3ccc(/C=C4/C(=O)Nc5ccc(Cl)cc54)o3)c2)CC1.Cl | -0.203 ± 9.8% |
| Cc1cnc(Nc2ccc(N3CCN(C)CC3)cc2)nc1Nc1cccc(S(=O)(=O)NC(C)(C)C)c1 | 5.49 ± 1.9% |
| C=CC(=O)Nc1cccc(Sc2nc(Nc3ccc(N4CCN(C)CC4)cc3)ncc2Cl)c1 | 3.76 ± 18% |
| CN1CCC(CNc2ccc3ncc(-c4cccc(OC(F)(F)F)c4)n3n2)CC1 [SGI-1776 free base] | 30 ± 15% |
| COc1cc(N2CCC(N)CC2)ccc1Nc1ncc(Cl)c(-c2c[nH]c3ccccc23)n1 | 7.47 ± 4.6% |
| CCN1/C(=C/C(C)=O)Sc2ccc(OC)cc21 | 2.44 ± 5.9% |
| C[C@H](NC(=O)/C(C#N)=C/c1cccc(Br)n1)c1ccccc1 | -10.8 ± 3.7% |
| COc1cc(C(=O)NC2CCN(C)CC2)ccc1Nc1ncc2c(n1)N(C1CCCC1)CC(F)(F)C(=O)N2C | -5 ± 7% |
| COc1ccc(-c2ccc3ncc4c(c3c2)n(-c2ccc(N3CCNCC3)c(C(F)(F)F)c2)c(=O)n4C)cn1.O=C(O)/C=C\C(=O)O | -5.09 ± 8.7% |
| COc1cccc(-c2cc(=O)c3ccccc3o2)c1N | -1.76 ± 8% |
| Cl.Cl.O=S(=O)(NCCNC/C=C/c1ccc(Br)cc1)c1cccc2cnccc12 | 9.74 ± 13% |
| N#C/C(=C\c1ccc(O)c(O)c1)C(=O)NCc1ccccc1 [AG-490 (Tyrphostin B42)] | -5.12 ± 12% |
| C[C@@H]1CCN(C(=O)CC#N)C[C@@H]1N(C)c1ncnc2[nH]ccc12.O=C(O)CC(O)(CC(=O)O)C(=O)O | -1.47 ± 8.1% |
| COc1cc2c(Oc3ccc(NC(=O)C4(C(=O)Nc5ccc(F)cc5)CC4)cc3F)ccnc2cc1OCCCN1CCOCC1 | 56 ± 11% |
| CC[C@@H]1C(=O)N(C)c2cnc(Nc3ccc(C(=O)N[C@H]4CC[C@H](N5CCN(CC6CC6)CC5)CC4)cc3OC)nc2N1C(C)C [Volasertib (BI 6727)] | 4.92 ± 1.3% |
| CCCS(=O)(=O)Nc1ccc(F)c(C(=O)c2c[nH]c3ncc(-c4ccc(Cl)cc4)cc23)c1F [Vemurafenib (PLX4032, RG7204)] | 4.16 ± 3% |
| O=c1cc(-c2cccc3c2Sc2ccccc2S3)oc(N2CCOCC2)c1 | -8.85 ± 7.2% |
| Clc1ccc(C2(c3ccc(-c4cn[nH]c4)cc3)CCNCC2)cc1 | 27.3 ± 17% |
| CCOc1cc(C(=O)N2CCC(N3CCN(C)CC3)CC2)ccc1Nc1ncc2c(n1)N(C1CCCC1)c1ccccc1C(=O)N2C | -3.15 ± 9.5% |
| O=[N+]([O-])c1cnc(Sc2nnc(O)n2-c2ccc3c(c2)OCCO3)s1 | 0.0867 ± 3.4% |
| NC(=O)c1ncn([C@@H]2O[C@H](CO)[C@@H](O)[C@H]2O)c1N [AICAR (Acadesine)] | -1.92 ± 11% |
| CCc1cnn2c(NCc3ccc[n+]([O-])c3)cc(N3CCCC[C@H]3CCO)nc12 | -4.69 ± 4.1% |
| NC(=O)Nc1sc(-c2ccc(F)cc2)cc1C(N)=O | 10.6 ± 8.8% |
| FC(F)c1nc2ccccc2n1-c1nc(N2CCOCC2)nc(N2CCOCC2)n1 | -1.21 ± 9.1% |
| O=C(NCCO)c1cccc(-c2cc(Nc3ccc(OC(F)(F)F)cc3)ncn2)c1 | 13.3 ± 16% |
| COC(=O)Nc1ccc(-c2nc(N3CCOCC3)c3cnn(C4CCN(C(=O)OC)CC4)c3n2)cc1 | -6.41 ± 11% |
